Among all 5,500 compounds or so, about 2,000 (36%) were called active. About 18% were inconclusive and are not listed. Cut-off read from the data, not from the text of the source: active = normalized growth mostly below about 0.91 (no sharp cut-off); inconclusive = no clear call, values can overlap the other calls; inactive = mostly above about 0.92. This is one part of the list.
Experiment: chemical genetic growth profiling, strain panel (AID 1159580);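 note: tested at 20 µM; growth read once vehicle control cultures reached saturation at 30 °C; 1 = growth at the plate median or of vehicle wells; lower values mean less growth of the strain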
Conditions: growth OD

Measured: normalized growth

COc1cc2c(cc1OC)[C@@H]1C(=O)c3ccc4c(c3O[C@@H]1CO2)C=CC(C)(C)O4
inactive: S. cerevisiae deletion strains, locus YKL009W, strain mrt4, stronger effect = lower value 0.999 | S. cerevisiae deletion strains, locus YKL068W, stronger effect = lower value 0.982 | S. cerevisiae deletion strains, locus YKL085W, strain MDH1 (second series), stronger effect = lower value 0.967 | S. cerevisiae deletion strains, locus YKL085W, strain MDH1, stronger effect = lower value 0.967 | S. cerevisiae deletion strains, locus YKL160W, strain elf1, stronger effect = lower value 0.973 | S. cerevisiae deletion strains, locus YKL190W, strain CNB1, stronger effect = lower value 0.986 | S. cerevisiae deletion strains, locus YKR001C, strain vps1, stronger effect = lower value 0.934 | S. cerevisiae deletion strains, locus YKR026C, strain gcn3, stronger effect = lower value 1.01 | S. cerevisiae deletion strains, locus YKR091W, strain srl3, stronger effect = lower value 1 | S. cerevisiae deletion strains, locus YLL001W, strain dnm1, stronger effect = lower value 0.992 | S. cerevisiae deletion strains, locus YLL026W, stronger effect = lower value 1.01 | S. cerevisiae deletion strains, locus YLL041C, strain sdh2, stronger effect = lower value 1.01 | S. cerevisiae deletion strains, locus YLR027C, strain aat2, stronger effect = lower value 0.982 | S. cerevisiae deletion strains, locus YLR039C, strain RIC1, stronger effect = lower value 0.891 | S. cerevisiae deletion strains, locus YLR058C, strain SHM2, stronger effect = lower value 0.983 | S. cerevisiae deletion strains, locus YLR102C, strain apc9, stronger effect = lower value 0.982 | S. cerevisiae deletion strains, locus YLR113W, strain HOG1, stronger effect = lower value 0.898 | S. cerevisiae deletion strains, locus YLR221C, strain rsa3, stronger effect = lower value 0.983 | S. cerevisiae deletion strains, locus YLR258W, strain gsy2, stronger effect = lower value 0.994 | S. cerevisiae deletion strains, locus YLR262C, strain YPT6 (second series), stronger effect = lower value 0.868 | S. cerevisiae deletion strains, locus YLR262C, strain YPT6, stronger effect = lower value 0.916 | S. cerevisiae deletion strains, locus YLR268W, strain sec22, stronger effect = lower value 0.97 | S. cerevisiae deletion strains, locus YLR320W, strain mms22, stronger effect = lower value 0.89 | S. cerevisiae deletion strains, locus YLR330W, strain CHS5, stronger effect = lower value 0.986 | S. cerevisiae deletion strains, locus YLR342W, strain FKS1 (second series), stronger effect = lower value 0.943 | S. cerevisiae deletion strains, locus YLR342W, strain FKS1, stronger effect = lower value 0.946 | S. cerevisiae deletion strains, locus YLR357W, strain rsc2, stronger effect = lower value 0.992 | S. cerevisiae deletion strains, locus YLR370C, strain arc18, stronger effect = lower value 1.01 | S. cerevisiae deletion strains, locus YLR371W, strain rom2, stronger effect = lower value 0.961 | S. cerevisiae deletion strains, locus YLR384C, strain iki3, stronger effect = lower value 1.03 | S. cerevisiae deletion strains, locus YLR418C, strain cdc73, stronger effect = lower value 0.962 | S. cerevisiae deletion strains, locus YML016C, strain PPZ1, stronger effect = lower value 0.981 | S. cerevisiae deletion strains, locus YML032C, strain rad52, stronger effect = lower value 0.964 | S. cerevisiae deletion strains, locus YML120C, strain ndi1, stronger effect = lower value 0.979 | S. cerevisiae deletion strains, locus YML124C, strain tub3, stronger effect = lower value 0.982 | S. cerevisiae deletion strains, locus YMR058W, strain fet3, stronger effect = lower value 0.978 | S. cerevisiae deletion strains, locus YMR078C, strain ctf18, stronger effect = lower value 0.952 | S. cerevisiae deletion strains, locus YMR125W, strain sto1, stronger effect = lower value 1.02 | S. cerevisiae deletion strains, locus YMR129W, stronger effect = lower value 0.995 | S. cerevisiae deletion strains, locus YMR205C, strain PFK2, stronger effect = lower value 0.92 | S. cerevisiae deletion strains, locus YMR223W, strain ubp8, stronger effect = lower value 0.954 | S. cerevisiae deletion strains, locus YMR231W, strain pep5, stronger effect = lower value 1.02 | S. cerevisiae deletion strains, locus YMR263W, strain SAP30, stronger effect = lower value 1 | S. cerevisiae deletion strains, locus YMR307W, strain GAS1, stronger effect = lower value 0.86 | S. cerevisiae deletion strains, locus YNL067W, strain RPL9B, stronger effect = lower value 1.01 | S. cerevisiae deletion strains, locus YNL071W, strain lat1, stronger effect = lower value 0.942 | S. cerevisiae deletion strains, locus YNL128W, strain TEP1, stronger effect = lower value 0.995 | S. cerevisiae deletion strains, locus YNL153C, strain GIM3, stronger effect = lower value 1.02 | S. cerevisiae deletion strains, locus YNL183C, strain NPR1, stronger effect = lower value 0.896 | S. cerevisiae deletion strains, locus YNL209W, strain ssb2, stronger effect = lower value 1.03 | S. cerevisiae deletion strains, locus YNL233W, strain BNI4, stronger effect = lower value 1 | S. cerevisiae deletion strains, locus YNL248C, strain rpa49, stronger effect = lower value 1.02 | S. cerevisiae deletion strains, locus YNL250W, strain rad50, stronger effect = lower value 0.972 | S. cerevisiae deletion strains, locus YNL271C, strain bni1, stronger effect = lower value 0.963 | S. cerevisiae deletion strains, locus YNL298W, strain CLA4, stronger effect = lower value 0.984 | S. cerevisiae deletion strains, locus YNL307C, strain MCK1, stronger effect = lower value 0.929 | S. cerevisiae deletion strains, locus YNL322C, strain KRE1 (second series), stronger effect = lower value 1.02 | S. cerevisiae deletion strains, locus YNL322C, strain KRE1, stronger effect = lower value 0.987 | S. cerevisiae deletion strains, locus YNR049C, strain mso1, stronger effect = lower value 1.01 | S. cerevisiae deletion strains, locus YNR052C, strain pop2, stronger effect = lower value 0.951 | S. cerevisiae deletion strains, locus YOL006C, strain TOP1, stronger effect = lower value 0.908 | S. cerevisiae deletion strains, locus YOL012C, strain htz1 1.09 | S. cerevisiae deletion strains, locus YOL147C, strain pex11, stronger effect = lower value 0.969 | S. cerevisiae deletion strains, locus YOR001W, strain rrp6, stronger effect = lower value 0.997 | S. cerevisiae deletion strains, locus YOR061W, strain CKA2, stronger effect = lower value 0.987 | S. cerevisiae deletion strains, locus YOR069W, strain VPS5, stronger effect = lower value 0.985 | S. cerevisiae deletion strains, locus YOR070C, strain gyp1, stronger effect = lower value 1.01 | S. cerevisiae deletion strains, locus YOR080W, strain dia2, stronger effect = lower value 1.02 | S. cerevisiae deletion strains, locus YOR083W, strain WHI5, stronger effect = lower value 0.943 | S. cerevisiae deletion strains, locus YOR106W, strain vam3, stronger effect = lower value 0.98 | S. cerevisiae deletion strains, locus YOR136W, strain idh2, stronger effect = lower value 0.983 | S. cerevisiae deletion strains, locus YOR144C, strain elg1, stronger effect = lower value 0.979 | S. cerevisiae deletion strains, locus YOR184W, strain ser1, stronger effect = lower value 0.899 | S. cerevisiae deletion strains, locus YOR231W, strain MKK1, stronger effect = lower value 0.953 | S. cerevisiae deletion strains, locus YOR265W, strain rbl2, stronger effect = lower value 1.01 | S. cerevisiae deletion strains, locus YOR270C, strain vph1, stronger effect = lower value 0.922 | S. cerevisiae deletion strains, locus YOR290C, strain snf2, stronger effect = lower value 1.01 | S. cerevisiae deletion strains, locus YOR316C, strain cot1, stronger effect = lower value 0.966 | S. cerevisiae deletion strains, locus YPL051W, strain arl3, stronger effect = lower value 0.973 | S. cerevisiae deletion strains, locus YPL055C, strain LGE1, stronger effect = lower value 0.995 | S. cerevisiae deletion strains, locus YPL078C, strain atp4, stronger effect = lower value 1.01 | S. cerevisiae deletion strains, locus YPL106C, strain sse1, stronger effect = lower value 1.06 | S. cerevisiae deletion strains, locus YPL240C, strain hsp82, stronger effect = lower value 1.04 | S. cerevisiae deletion strains, locus YPL241C, strain CIN2, stronger effect = lower value 0.986 | S. cerevisiae deletion strains, locus YPL256C, strain CLN2, stronger effect = lower value 0.928 | S. cerevisiae deletion strains, locus YPR119W, strain clb2, stronger effect = lower value 0.983 | S. cerevisiae deletion strains, locus YPR141C, strain kar3, stronger effect = lower value 0.95 | S. cerevisiae deletion strains, locus YPR163C, strain tif3, stronger effect = lower value 0.975 | S. cerevisiae deletion strains, locus YPR167C, strain met16, stronger effect = lower value 0.967 | S. cerevisiae deletion strains, strain wtn01, stronger effect = lower value 0.971 | S. cerevisiae strains, strain wild type, stronger effect = lower value 0.984

— PubChem BioAssay AID1159580 (chemical genetic matrix, 2015)
